Test [1] can be described thus: qHTS assay to identify small molecule agonists of the peroxisome proliferator-activated receptor delta (PPARd) signaling pathway - cell viability counter screen (AID 743211). Also: nearly all actives have a fitted effect of over 55% in size. Also: potency is read from the fitted curve at half-maximal effect. A digest of the protocol:
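Multiplexed format: after the 2 h room-temperature LiveBLAzer B/G FRET step, CellTiter-Glo was added to the same wells. Luminescence after 30 min gave cell viability; compound exposure was 17 h at 37C.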
On the technique in general: In qHTS, concentration-response curves come from the screen itself.

The target in test [2] is Peroxisome proliferator-activated receptor delta (Homo sapiens) (UniProt Q03181). The test can be described thus: qHTS assay to identify small molecule agonists of the peroxisome proliferator-activated receptor delta (PPARd) signaling pathway (AID 743212; calls by dose curve). A digest of the protocol:
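GeneBLAzer PPARd UAS-bla HEK293H cells (beta-lactamase reporter under UAS control), plated and rested 5 h at 37 C, then exposed to compounds in DMSO at 37 C; LiveBLAzer B/G FRET substrate added, 2 h room temperature, fluorescence read.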

Test [3] can be described thus: qHTS assay to identify small molecule antagonists of the peroxisome proliferator-activated receptor delta (PPARd) signaling pathway - cell viability counter screen (AID 743213). Also: nearly all actives have a fitted effect of over 50% in size. Also: potency is read from the fitted curve at half-maximal effect. A digest of the protocol: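 HEK293H PPARd UAS-bla cells, 5 h pre-incubation, compound + L165041 300 nM final, 17 h 37 C; B/G FRET substrate 2 h RT; then CellTiter-Glo 30 min RT, luminescence.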

In test [4] the target is Bile acid receptor (Homo sapiens) (UniProt Q96RI1). The test can be described thus: qHTS assay to identify small molecule antagonists of the farnesoid-X-receptor (FXR) signaling pathway (AID 743217; active = well fitted inhibition curve with a large enough effect in the signal ratio in the repeat runs, not every such curve was filed as active; the % refers to the signal ratio). A digest of the protocol: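 FXR-UAS-bla HEK 293T cells pre-incubated 5 h at 37 °C, then exposed to compounds with chenodeoxycholic acid (50 uM final) for 16 h at 37 °C. Beta-lactamase reporter read by LiveBLAzer B/G FRET substrate fluorescence after 2 h at room temperature.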
Chain of Bile acid receptor (Homo sapiens) (Q96RI1 whole entry, looked up): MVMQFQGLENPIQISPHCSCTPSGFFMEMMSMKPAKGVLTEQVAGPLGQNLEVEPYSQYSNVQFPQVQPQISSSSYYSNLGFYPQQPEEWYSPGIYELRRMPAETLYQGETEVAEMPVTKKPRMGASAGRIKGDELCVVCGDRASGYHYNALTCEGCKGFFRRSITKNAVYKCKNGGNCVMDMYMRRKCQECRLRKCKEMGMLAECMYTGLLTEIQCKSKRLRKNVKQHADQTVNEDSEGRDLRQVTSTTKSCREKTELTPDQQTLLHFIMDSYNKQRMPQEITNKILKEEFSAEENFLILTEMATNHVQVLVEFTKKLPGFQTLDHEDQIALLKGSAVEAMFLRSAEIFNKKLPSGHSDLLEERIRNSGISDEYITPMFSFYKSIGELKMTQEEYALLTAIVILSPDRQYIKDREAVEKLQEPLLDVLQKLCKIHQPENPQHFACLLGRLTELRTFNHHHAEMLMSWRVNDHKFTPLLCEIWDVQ

Test [5] can be described thus: qHTS assay to identify small molecule agonists of the farnesoid-X-receptor (FXR) signaling pathway - cell viability counter screen (AID 743218). Also: nearly all actives have a fitted effect of over 45% in size. Also: potency is read from the fitted curve at half-maximal effect. Put shortly: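 FXR-UAS-bla HEK 293T cells, plated 5 h at 37 C, were exposed to compounds for 16 h at 37 C. CellTiter-Glo was then added to the same wells as the bla readout; luminescence read after 30 min at room temperature.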

In test [6] the target is Bile acid receptor (Homo sapiens) (UniProt Q96RI1). The test can be described thus: qHTS assay to identify small molecule agonists of the farnesoid-X-receptor (FXR) signaling pathway (AID 743220; active = well fitted activation curve with a large enough effect in the signal ratio in the repeat runs, not every such curve was filed as active; the % refers to the signal ratio). A digest of the protocol:
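Beta-lactamase reporter under UAS control in GeneBLAzer FXR HEK 293T cells (5000/well) measured with LiveBLAzer FRET substrate after 2 h at room temperature. Compound exposure lasted 16 h at 37C.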

Test [7] can be described thus: qHTS assay to identify small molecule antagonists of the farnesoid-X-receptor (FXR) signaling pathway - cell viability counter screen (AID 743221; active = well fitted cell-killing curve with a large enough effect in the repeat runs, not every such curve was filed as active; also: nearly all actives have a fitted effect of over 50% in size). A digest of the protocol: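 CellTiter-Glo, 30 min RT, luminescence; same wells as the LiveBLAzer FRET read. Cells: FXR-UAS-bla HEK 293T. Treatment: compound with chenodeoxycholic acid 50 uM final, 16 h at 37 C.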
Test [8] concerns the target Vitamin D3 receptor (Homo sapiens) (UniProt P11473). The test can be described thus: qHTS assay to identify small molecule agonists of the vitamin D receptor (VDR) signaling pathway (AID 743222; calls by dose curve). Put shortly:
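VDR-bla cells were plated 4 h at 37C/5% CO2, then exposed to compounds in DMSO for 16 h. After LiveBLAzer B/G FRET substrate addition and 2 h at room temperature, beta-lactamase reporter fluorescence was read.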

Test [9] shares this target. The test can be described thus: qHTS assay to identify small molecule antagonists of the vitamin D receptor (VDR) signaling pathway (AID 743223; active = well fitted inhibition curve with a large enough effect in the signal ratio in the repeat runs, not every such curve was filed as active; the % refers to the signal ratio). A digest of the protocol: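 After VDR-bla cells are plated and left 4 h at 37C, DMSO-dissolved compounds and 3 nM (final) calcitriol agonist are added. Incubation continues 16 h at 37C; FRET beta-lactamase substrate then develops 2 h at room temperature.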

A short description of test [10]: qHTS assay to identify small molecule agonists of the vitamin D receptor (VDR) signaling pathway - cell viability counter screen (AID 743224). Also: nearly all actives have a fitted effect of over 50% in size. Also: potency is read from the fitted curve at half-maximal effect. Put shortly: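 VDR-bla cells were preincubated 4 h at 37C/5% CO2, then exposed to compounds for 16 h. After the 2 h room-temperature bla FRET read, CellTiter-Glo was added to the same wells and luminescence read after 30 min.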

The nature of test [11]: qHTS assay to identify small molecule antagonists of the vitamin D receptor (VDR) signaling pathway - cell viability counter screen (AID 743225). Also: nearly all actives have a fitted effect of over 50% in size. Also: potency is read from the fitted curve at half-maximal effect. Put shortly:
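Cytotoxicity toward the VDR-bla HEK 293T line was scored by ATP-based CellTiter-Glo luminescence, read in the wells already used for the beta-lactamase readout after 16 h compound treatment under 3 nM 1-alpha,25-dihydroxyvitamin D3 stimulation.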

The nature of test [12]: qHTS assay to identify small molecule agonists of the NFkB signaling pathway - cell viability counter screen (AID 1159515; calls by dose curve; also: series mostly up to about 61 µM; nearly all actives have a fitted effect of over 55% in size). A digest of the protocol: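 NFkB-bla ME-180 cells, 2,000/well, were plated overnight at 37 C, 5% CO2, then exposed to compounds in DMSO for 5 hr. After the bla FRET read, CellTiter-Glo was added to the same wells; luminescence was read after 30 min at room temperature.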

Test [13] can be described thus: qHTS assay to identify small molecule agonists of the endoplasmic reticulum stress response signaling pathway (AID 1159516; active = well fitted activation curve with a large enough effect in the signal ratio in the repeat runs, not every such curve was filed as active; the % refers to the signal ratio). A digest of the protocol: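 CellSensor ESRE-bla HeLa cells, carrying a beta-lactamase reporter driven by the ER stress response element, were plated overnight and exposed to compounds for 5 hr at 37 C. Reporter activity was read as FRET substrate fluorescence after 2 hr at room temperature.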

Test [14] is described as follows: qHTS assay to identify small molecule agonists of the endoplasmic reticulum stress response signaling pathway - cell viability counter screen (AID 1159517; calls by dose curve). Put shortly:
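Luminescence readout: CellTiter-Glo, 30 min RT, same wells as the ESRE-bla reporter read. HeLa ESRE-bla, 1,500 cells/well, o/n 37 C; cpd 5 hr 37 C/5% CO2.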

Test [15] in a line: qHTS assay to identify small molecule antagonists of the retinoid-related orphan receptor gamma (ROR-gamma) signaling pathway - cell viability counter screen (AID 1159520). Also: nearly all actives have a fitted effect of over 50% in size. Also: potency is read from the fitted curve at half-maximal effect. Put shortly:
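Tet-on ROR gamma CHO cells (1,000/well) were plated 4 hr, given compounds in DMSO for 2 hr at 37 C, then induced with 1 uM final doxycycline for 16 hr. Viability was read as ATP by CellTiter-Glo luminescence after 30 min.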

Test [16] in a line: qHTS assay to identify small molecule agonists of the AP-1 signaling pathway (AID 1159526; calls by dose curve).
The target in test [17] is Retinoic acid receptor RXR-alpha (Homo sapiens) (UniProt P19793). Nature of the test: qHTS assay to identify small molecule agonists of the RXR signaling pathway (AID 1159527; calls by dose curve; also: nearly all actives have a fitted effect of over 35% in size; also: potency is read from the fitted curve at half-maximal effect). A digest of the protocol:
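Reporter activation is measured as beta-lactamase activity via FRET substrate cleavage (emission 460/530 nm) in HEK 293T cells expressing an RXR-alpha-driven bla construct, following 16 hr compound exposure at 37 C.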

A short description of test [18]: qHTS assay to identify small molecule agonists of the AP-1 signaling pathway - cell viability counter screen (AID 1159525; calls by dose curve; also: nearly all actives have a fitted effect of over 55% in size). Put shortly:
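ME-180 AP-1-bla, 2500 cells/well, Opti-MEM + 0.5% dialyzed FBS; overnight 37 °C; cpd 15-pt titration, 5 h 37 °C; CellTiter-Glo 30 min RT; luminescence read; normalised to TOAB and DMSO controls.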

For test [19], the target named is Peroxisome proliferator-activated receptor delta (Homo sapiens) (UniProt Q03181). Nature of the test: qHTS assay to identify small molecule antagonists of the peroxisome proliferator-activated receptor delta (PPARd) signaling pathway (AID 743215; active = well fitted inhibition curve with a large enough effect in the signal ratio in the repeat runs, not every such curve was filed as active; the % refers to the signal ratio;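 also: cells stimulated with agonist L165041 at 300 nM final during compound exposure; series mostly up to about 62 µM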). Put shortly: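 PPARd UAS-bla HEK293H cells were pre-incubated 5 h at 37 C, then given test compounds in DMSO plus agonist L165041 (300 nM final). After 17 h at 37 C, beta-lactamase FRET substrate was added; fluorescence read after 2 h at room temperature.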
Chain of Peroxisome proliferator-activated receptor delta (Homo sapiens) (Q03181 whole entry, looked up): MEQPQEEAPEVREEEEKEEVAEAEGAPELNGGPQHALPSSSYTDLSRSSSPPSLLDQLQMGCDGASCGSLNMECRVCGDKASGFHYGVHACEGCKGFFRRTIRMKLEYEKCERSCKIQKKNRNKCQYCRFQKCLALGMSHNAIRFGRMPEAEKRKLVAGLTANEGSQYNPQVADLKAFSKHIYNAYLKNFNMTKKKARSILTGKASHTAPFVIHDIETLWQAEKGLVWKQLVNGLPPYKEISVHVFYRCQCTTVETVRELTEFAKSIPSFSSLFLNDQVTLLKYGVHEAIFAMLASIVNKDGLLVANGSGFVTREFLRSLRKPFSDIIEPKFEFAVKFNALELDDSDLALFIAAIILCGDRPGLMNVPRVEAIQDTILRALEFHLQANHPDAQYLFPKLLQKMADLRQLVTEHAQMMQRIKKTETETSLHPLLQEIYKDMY

In test [20] the target is Nuclear receptor ROR-gamma (Homo sapiens) (UniProt P51449). The test can be described thus: qHTS assay to identify small molecule antagonists of the retinoid-related orphan receptor gamma (ROR-gamma) signaling pathway (AID 1159521; also: nearly all actives have a fitted effect of over 50% in size; also: potency is read from the fitted curve at half-maximal effect). Put shortly: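 Readout: ONE-Glo luciferase luminescence, 30 min at room temperature. System: Tet-on RORγ CHO, RORE-LUC. Sequence: compound 2 h, doxycycline 1 uM final, 16 h at 37 C.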

Values joined by “and” are separate entries in the source; they are usually repeats but may differ in a detail not shown here. Identical values can stand only once. Results filed as inconclusive are left out. Active and inactive are the calls of the source. Unless noted, calls follow the shape of the dose curve; as a rule, active = well fitted curve in the direction sought with a large enough effect in the repeat runs; inconclusive = weak or mixed curves; inactive = no such curve, though single readings can be large; an effect the other way counts as inactive or inconclusive.

Chain of Retinoic acid receptor RXR-alpha (Homo sapiens) (P19793 whole entry, looked up): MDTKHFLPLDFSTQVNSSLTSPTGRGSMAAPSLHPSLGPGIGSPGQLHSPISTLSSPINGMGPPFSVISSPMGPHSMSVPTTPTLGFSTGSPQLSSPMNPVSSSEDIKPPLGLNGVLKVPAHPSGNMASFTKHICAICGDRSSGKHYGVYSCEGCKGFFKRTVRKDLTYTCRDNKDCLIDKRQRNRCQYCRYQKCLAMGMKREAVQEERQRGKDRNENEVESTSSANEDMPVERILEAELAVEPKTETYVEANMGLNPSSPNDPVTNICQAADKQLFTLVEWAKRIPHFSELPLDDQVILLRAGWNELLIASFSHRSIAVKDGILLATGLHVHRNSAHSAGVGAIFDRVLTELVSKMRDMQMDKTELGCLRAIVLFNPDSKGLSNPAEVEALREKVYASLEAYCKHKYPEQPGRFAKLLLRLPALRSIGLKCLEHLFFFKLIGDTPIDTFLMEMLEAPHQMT
Chain of Vitamin D3 receptor (Homo sapiens) (P11473 whole entry, looked up): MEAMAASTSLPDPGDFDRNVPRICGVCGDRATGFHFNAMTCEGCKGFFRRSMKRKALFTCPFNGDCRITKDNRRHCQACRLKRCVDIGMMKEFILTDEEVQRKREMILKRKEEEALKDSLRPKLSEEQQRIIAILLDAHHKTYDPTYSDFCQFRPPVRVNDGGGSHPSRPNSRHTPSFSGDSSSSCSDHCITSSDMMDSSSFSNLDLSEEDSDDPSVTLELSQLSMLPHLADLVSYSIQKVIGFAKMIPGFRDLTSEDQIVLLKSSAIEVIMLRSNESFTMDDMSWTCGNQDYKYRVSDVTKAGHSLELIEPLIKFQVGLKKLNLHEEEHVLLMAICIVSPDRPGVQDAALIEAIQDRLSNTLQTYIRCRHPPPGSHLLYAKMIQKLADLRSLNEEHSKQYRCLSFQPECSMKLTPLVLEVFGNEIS

As for `OCCCl`, the Potency result in test [1], in test [3], in test [4], in test [5], in test [7] and in test [9] was “inactive” in each case. The Potency entry in test [10], in [11], in [12], in test [13], in [14] and in [15] was “inactive” each time. Further, the Potency result in [16] is “inactive”. Further, the outcome in test [2], in test [6] and in test [8] was inactive. The Potency in test [17] was 19.5 µM (active).
As to `O=C(Cc1ccccc1)c1ccccc1`, the Potency result in test [1], in [3], in test [4], in [5], in test [7] and in test [9] was “inactive” throughout. Also, the Potency result in test [10], in test [12], in test [13], in [14], in test [15] and in [18] was “inactive” in each case. Further, the Potency entry in test [16] and in test [17] was “inactive” throughout. For the same compound, the compound was classed as inactive in test [2], in [6] and in [8].
With `CCOc1cccc(C2(N3CCN(c4ccccc4)CC3)CCC(C)CC2)c1` (configuration not stated), the Potency result in [1], in test [3], in [19], in test [5], in [7] and in test [9] was “inactive” each time. In addition, the Potency result in test [10], in [11], in [12], in [13], in test [15] and in test [20] was “inactive” in each case. Besides, the Potency result in test [18], in test [16] and in [17] was “inactive” each time. The call in test [2] and in [8] was inactive.
As to `C[C@@H]1C[C@@H]([C@H](O)CC2CC(=O)NC(=O)C2)C(=O)[C@@H](C)C1`, the Potency result in test [3], in test [4], in test [5], in test [7], in test [10] and in test [11] was “inactive” in each case. The Potency entry in test [12], in [13] and in [14] was “inactive” in each case. The compound was classed as inactive in test [6]. In addition, the Potency in test [20] is 383 nM (active) and 137 nM (active) and 237 nM (active).
Consider `O=C1c2ccccc2C(=O)N1SC(Cl)(Cl)Cl`, for which the Potency in test [1] is 38.3 µM (active) and 6.92 µM (active); in [3], 21.6 µM (active) and 5.49 µM (active); in test [5], 34.7 µM (active); in test [10] it was 19.2 µM (active) and 6.92 µM (active); in [11] it was 34.2 µM (active); in [15], 30.2 µM (active) and 21.7 µM (active). Also, the Potency in [20] was 6.03 µM (active) and 7.7 µM (active). Further, the compound was classed as inactive in [6]. The Potency result in test [12] and in test [14] was “inactive” throughout.
For the compound `CCCCNC(=O)OCC#CI`, the Potency entry in test [4], in [7], in [11], in [12] and in test [14] was “inactive” each time. Further, the compound was called inactive in test [6]. The Potency in test [10] was 48.7 µM (active) and 43.6 µM (active); in test [15], 54.2 µM (active) and 17.2 µM (active); in test [20], 24.2 µM (active).
As for `Nc1ccc2c(c1)Cc1ccccc1-2`, the result in [2] and in test [8] was inactive. Further, the Potency entry in [3], in test [19], in test [5], in test [7], in test [9] and in test [10] was “inactive” throughout. For the same compound, the Potency result in [11], in [12], in test [13], in [15], in test [20] and in test [18] was “inactive” throughout. Further, the Potency entry in test [16] and in test [17] was “inactive” each time.

The values above are taken from PubChem BioAssay (Tox21).
